In PMC7819943, “Rice protein-binding microarrays: a tool to detect cis-acting elements near promoter regions in rice”:
Over roughly 68,000 sequences, “fluorescence intensity (a.u.)” has its median near 9,100; the highest 2% begin near 16,000. This is one part of a sample in which the highest values are shown more often than they occur.

Each sequence was assayed against OsWRKY34 (Oryza sativa, UniProt Q0JBA9 1-250) (assay: protein-binding microarray (RPBM); PBS, 2% BSA, 51.3 ng/ul salmon testes DNA, 50 uM zinc acetate, 200 nM TF, 25 C, 1 h; high values mean tight binding). Conditions: protein: recombinant; tags: N-terminal polyhistidine and DsRed monomer fusion (pET32a); label: CyDye5-dUTP incorporated in the synthesized complementary strand; 3' TTTTT single-stranded linker to array surface; dsDNA, one strand shown.
Outline: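 Transcription factors were made in E. coli BL21-CodonPlus as N-terminal fusions to a polyhistidine tag and DsRed, then purified on Ni–NTA. After primer extension with Cy5-dUTP and blocking with 2% BSA, a custom Agilent array was exposed for 1 h at 25 °C to 200 nM protein in PBS, 2% BSA, salmon testes DNA and 50 µM zinc acetate. Washed arrays were scanned on an Axon 4000B, and the binding signal is per-feature fluorescence intensity in arbitrary units.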

Sequence of OsWRKY34 (Q0JBA9 entry or part of it): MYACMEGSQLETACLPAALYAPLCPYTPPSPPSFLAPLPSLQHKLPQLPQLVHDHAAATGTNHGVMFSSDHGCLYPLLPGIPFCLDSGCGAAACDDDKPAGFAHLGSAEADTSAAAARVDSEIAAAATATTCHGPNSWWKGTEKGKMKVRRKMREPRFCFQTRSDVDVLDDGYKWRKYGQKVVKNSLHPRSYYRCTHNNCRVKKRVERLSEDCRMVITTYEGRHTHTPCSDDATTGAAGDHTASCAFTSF

| Sequence | binding signal |
| --- | --- |
| TTTATTAGTTTGTGTCCTGGTTTTCTTTTTCAGTTAGATTCGGAGTCACCTAGTGCAG | 8430 fluorescence intensity (a.u.) |
| CGCCGCCGCTCGCCGACGTCGCCGCCATCGCCATTACAGCCGGAGTCACCTAGTGCAG | 8980 fluorescence intensity (a.u.) |
| CTCGTCACTCGTCTCGTCTCGCACAGTCGCAGCTGCTGCGCGGAGTCACCTAGTGCAG | 8390 fluorescence intensity (a.u.) |
| ACGTTGTTTGTGTCACGCTTCTCAAATCCCTTGGTGTTCTCGGAGTCACCTAGTGCAG | 11700 fluorescence intensity (a.u.) |
| CTCGTACTAGGGTGTCATGCTGTTGGTTCCGGTGAATCTTCGGAGTCACCTAGTGCAG | 8270 fluorescence intensity (a.u.) |
| TCATTCATATTATTTATTATTTAGTTGTTTGACTTTTTTTCGGAGTCACCTAGTGCAG | 9600 fluorescence intensity (a.u.) |
| AGCTTGGTTTCTGGGTTGGGTTGGGTTTGGTTGCGTTGCGCGGAGTCACCTAGTGCAG | 22700 fluorescence intensity (a.u.) |
| TGTCACATTCGTCTCCGGTCCGTACGTTGCTGTATTTTAGCGGAGTCACCTAGTGCAG | 17100 fluorescence intensity (a.u.) |
| TGTTTGACGCCGTTGACTTTTTTAAACATGTTTGACCATTCGGAGTCACCTAGTGCAG | 34200 fluorescence intensity (a.u.) |
| ACTATCTTAGCCATTCCAACGCCGTCTTTCCTCGGTCCTCCGGAGTCACCTAGTGCAG | 12500 fluorescence intensity (a.u.) |
| TTCGGGCATACGCCACCCCGCCTTGTCATCCACCGCGCCCCGGAGTCACCTAGTGCAG | 8470 fluorescence intensity (a.u.) |
| GACACATGAACTTTCAATTTTTCTATCACATCGTTCTAATCGGAGTCACCTAGTGCAG | 8150 fluorescence intensity (a.u.) |
| GTCAAGAATGTGCTAAAAAGTCAACGGTGTCAAACAGTTTCGGAGTCACCTAGTGCAG | 10600 fluorescence intensity (a.u.) |
| CTGAACTCTCTCTCGCTCTCCGGCTCTCTGTATTCCTTCACGGAGTCACCTAGTGCAG | 19800 fluorescence intensity (a.u.) |
| CTTTTCCCCGCGGCCATCCCCGTCGCCCCACCGCCGCCGCCGGAGTCACCTAGTGCAG | 11200 fluorescence intensity (a.u.) |
| ATGACGCCGTTGACTTTTTAACAAACGTTTGACCATTCGTCGGAGTCACCTAGTGCAG | 21700 fluorescence intensity (a.u.) |
| AAATACTCCCTCCGTATTTTAATGTATGACACCGTTGACTCGGAGTCACCTAGTGCAG | 10300 fluorescence intensity (a.u.) |
| AACATAAACACACATCATTTCCTGTCCCTTGCACGCTACGCGGAGTCACCTAGTGCAG | 10000 fluorescence intensity (a.u.) |
| AGCTTAACACGCGCCACTTGCCCCTATTTAGCCGCGCCATCGGAGTCACCTAGTGCAG | 9920 fluorescence intensity (a.u.) |
| AGGCCATCATCACTTTAGTCTTATTTTCGTCACCATCATCCGGAGTCACCTAGTGCAG | 10300 fluorescence intensity (a.u.) |
| GGCCTTGTTCGGTTGGTCCGGGAATGACTGGGGTTGGGCTCGGAGTCACCTAGTGCAG | 9210 fluorescence intensity (a.u.) |
| GCCGTTAACTTTTTTAAATATGTTTGACCGTTCGTCTTATCGGAGTCACCTAGTGCAG | 10800 fluorescence intensity (a.u.) |
| CCGTATTTTAATGTATATGACACCGTTGACTTTTTGACCACGGAGTCACCTAGTGCAG | 40800 fluorescence intensity (a.u.) |
| AGGCTACACTATTAAACTTGCTCTTCTCAAGCTACTTCAACGGAGTCACCTAGTGCAG | 8190 fluorescence intensity (a.u.) |

| Sequence | binding signal |
| --- | --- |
| AGGGAATTTCCCGTTCTTGCGCTCCTGGATTTCTTGCCCACGGAGTCACCTAGTGCAG | 9560 fluorescence intensity (a.u.) |
| ACCCGTCTCTGTTCATCTCCACATCTTGTCTTCTCGCTGTCGGAGTCACCTAGTGCAG | 18100 fluorescence intensity (a.u.) |
| GCAACTGATAGACTAACTTGTCCGGTCCTGTTTTGGAATCCGGAGTCACCTAGTGCAG | 10200 fluorescence intensity (a.u.) |
| GGGAATATTAGTGGGATGGGGATGAGGAATTGAGGAAGAACGGAGTCACCTAGTGCAG | 13400 fluorescence intensity (a.u.) |
| GCATTCACTCCATCGCACCACTTCATGCCGCAAAATGTTTCGGAGTCACCTAGTGCAG | 9970 fluorescence intensity (a.u.) |
| ACTAGGGTTCTCTTCTCACTCCATCGCTAGCGGCGGCTCACGGAGTCACCTAGTGCAG | 8340 fluorescence intensity (a.u.) |
| GTTCTCTTTTTTGTTTGTCTTTCCTAGTGCAATATGTTTCCGGAGTCACCTAGTGCAG | 10700 fluorescence intensity (a.u.) |
| GTTGTTTGTTTGAGACTCTGTTCCTTTTGGCTTGGTTTTCCGGAGTCACCTAGTGCAG | 12700 fluorescence intensity (a.u.) |
| CGGTCAAACATGTGCTAAAAAGTCAACGGTGTCAAATATTCGGAGTCACCTAGTGCAG | 11400 fluorescence intensity (a.u.) |
| TTGTTAATGCTAATTTTATCAACATGTGCTTTTCTTTTTACGGAGTCACCTAGTGCAG | 9500 fluorescence intensity (a.u.) |
| CTCCCGAGGAAGATGACGAGGAGTCAGTCAACAGTTGACTCGGAGTCACCTAGTGCAG | 8130 fluorescence intensity (a.u.) |
| ACAAATGGTCAAACGTTGATAAAAAAGTCAACGGCGTCATCGGAGTCACCTAGTGCAG | 20600 fluorescence intensity (a.u.) |
| AATTTTGTATATTCGTTTGCACGTTTTTAAAACTCCTAAACGGAGTCACCTAGTGCAG | 65500 fluorescence intensity (a.u.) |
| CCTTCACCTCCTTGCAAGTTCCATTCTTTCATCTCGCTTCCGGAGTCACCTAGTGCAG | 16500 fluorescence intensity (a.u.) |
| ACGCGCCGCAACGCAACTTCCATGGACGCATCTGGACCACCGGAGTCACCTAGTGCAG | 8130 fluorescence intensity (a.u.) |
| CCCCACCGCCCACCGCCCACCGCCCACCCACCTCCGCACCCGGAGTCACCTAGTGCAG | 11600 fluorescence intensity (a.u.) |
| AACGCGTGTATTTCTATGCTTTTGATATTGATCTTGCATCCGGAGTCACCTAGTGCAG | 8230 fluorescence intensity (a.u.) |
| GACTTTTTAGCATATGTTTGACCGTTCGTCTTATTCAAAACGGAGTCACCTAGTGCAG | 10600 fluorescence intensity (a.u.) |
| TTCGTTGACCAAGTTTAATTCAAATTCAATTCAATTTTAACGGAGTCACCTAGTGCAG | 9760 fluorescence intensity (a.u.) |
| CTGGTTACTTTCTCATTTCTTCCTCGCTCGCGCGCTCTCTCGGAGTCACCTAGTGCAG | 10800 fluorescence intensity (a.u.) |
| GCAATTTTTTACGCCCACACGACTGTCCGAGAGCAATATGCGGAGTCACCTAGTGCAG | 8170 fluorescence intensity (a.u.) |
| TCGCCTATCTCTCTATCTCTTTCGCCACCGCTTGCCTCTCCGGAGTCACCTAGTGCAG | 9030 fluorescence intensity (a.u.) |
| GATTATTTGCTTTACGGTTTTTTAAAAAAATTTCTTCATACGGAGTCACCTAGTGCAG | 9590 fluorescence intensity (a.u.) |
